# Results as given in PubChem BioAssay.
# Several values for one entry are separate records, joined by “and”; a condition that tells them apart may be missing. Equal entries are not always repeated. Activity calls are given as the source filed them.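 The calls were made as follows, unless noted: active = compounds whose cell count with miR-34 switched on is under 0.7 times the count with it off; inactive = the rest.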
# Columns and labels:
# [1] = yeast 75Q aggregation reduction – 75Q-TubU reporter (AID 1593); conditions: Yeast 75Q polyglutamine aggregation reporter
# [2] = blockers of cytochrome c efflux from mitochondria – biochemical, purified mitochondria (AID 1603); conditions: stronger effect = lower value;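 also: mouse liver mitochondria challenged with calcium chloride; signal normalized to the plate average as 100%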
# [3] = polyglutamine aggregate formation blockers (AID 1604); conditions: polyglutamine-induced protein aggregation inhibition assay; stronger effect = higher value; tested at 2.5 µM
# [4] = Wnt pathway potentiators raising nuclear beta-catenin – imaging, WNT3A-conditioned medium, mouse C2C12, NPC library, primary screen (AID 1117326; in the data active = nuclear beta-catenin stimulation mostly above about 4.2%, no sharp cut-off; inactive = mostly below about 10%); conditions: stronger effect = higher value
# [5] = stimulators of insulin release from INS-1E, primary screen, cell-based, 5 mM glucose, NPC library (AID 1117329;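 active = compound raises insulin release from rat beta cells at 5 mM glucose, no numeric limit stated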); conditions: rat INS-1E insulin secretion, at 10 µM, stronger effect = higher value
# [6] = growth inhibition of GSK3B-pretreated HCT116 cells – cell-based, CellTiter-Glo, 0.2 to 20 µM (AID 1117336;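 active = compounds lowering colon cancer cell viability after pretreatment blocking the GSK3B kinase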); conditions: HCT116 viability after GSK3B inhibitor, at 20 µM, stronger effect = higher value
# [7] = inhibition of endothelial tube formation, primary screen, imaging, VEGF stimulated, CD31 staining, tube area, NPC library (AID 1117340;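 active = compound that reduces growth-factor-driven endothelial tube area in a mixed cell culture, no cutoff stated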); conditions: VEGF-stimulated ADSC/ECFC co-culture, at 10 µM, stronger effect = higher value
# [8] = GLP1 release stimulators, primary, NCI-H716, NPC library (AID 1117341;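 active = compound raises GLP1 secretion from the human gut endocrine cells, with no numeric limit stated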); conditions: NCI-H716 cells, at 10 µM, stronger effect = higher value
# [9] = HCT116 colon cancer cell growth inhibition, primary screen, CellTiter-Glo luminescence, NPC library (AID 1117342;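 active = compounds that lower survival of HCT116 colon cancer cells in the luminescence readout, no numeric limit stated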); conditions: at 20 µM (top of the series)
# [10] = reduced SW480 viability measured with CellTiter-Glo, NPC library, primary (AID 1117343;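 active = compounds that lower viability of the colon cancer cells in the luminescence readout, with no numeric limit stated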); conditions: CellTiter-Glo luminescence; at 20 µM (top of the series)
# [11] = NPC library primary testing for decreased DLD-1 cell viability via CellTiter-Glo (AID 1117346;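 active = compounds that lower survival of DLD-1 colon cancer cells in the luminescence readout, no cutoff given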); conditions: DLD-1 viability, CellTiter-Glo luminescence; at 20 µM (top of the series)
# [12] = biological target: 6-phosphogluconate dehydrogenase, decarboxylating (Homo sapiens) (UniProt P52209); assay: inhibition of human phosphogluconate dehydrogenase – biochemical, recombinant enzyme, NADPH absorbance, primary screen (AID 1159550;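 active = at least 20% inhibition of 6-phosphogluconate dehydrogenase activity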); conditions: recombinant 6PGD, NADPH absorbance 341 nm; at 10 µM; stronger effect = higher value
# [13] = EMT-state selective cytotoxicity in co-culture – imaging, PC-3E GFP, TEM4-18 mCherry, primary screen (AID 1345086;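 active = compounds killing one labelled cell type while sparing the other, by normalised counts and ratio limits, not self-fluorescent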;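 as to all read-outs here: cells exposed to compound for 72 h before imaging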;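 as to red/green cell ratio (normalised): normalised mesenchymal count divided by normalised epithelial count so high means epithelial killing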); conditions: PC-3E GFP / TEM4-18 mCherry co-culture, imaging cell counts, at 1 µM; for red/green cell ratio (normalised): actives lie on both sides
# [14] = system: Aerobactin synthetase IucA (Klebsiella pneumoniae hvKP1); assay: IucA enzyme inhibition, primary screen, biochemical, Spectrum library (AID 1346200; call rule not given here;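 also: 100% = wells without compound and 0% = wells lacking enzyme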); conditions: malachite green pyrophosphate, A620, at 8 µM, stronger effect = lower value
# [15] = MELAS cybrid and Rieske KO viability enhancers – cell-based, MELAS cybrids, Rieske KO mouse fibroblasts, CellTiter-Glo, primary screen (AID 1508586;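 active = mean z-score across replicates of 1.96 or higher in either the MELAS or the Rieske mutant cell line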;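 also: z relative to plate mean and SD of compound and empty wells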); conditions: low glucose
# [16] = biological target: NAD(+) hydrolase SARM1 (Homo sapiens) (UniProt Q6SZW1); assay: blocking NAD cleavage by SARM1 SAM-TIR – cell lysate, NAD-Glo luminescence (AID 1508614;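 active = compound whose remaining NAD level is above about 45 nM, limit read from the data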;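 also: higher remaining NAD means stronger inhibition of SARM1 NADase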); conditions: SAM-TIR HEK293T lysate NADase, at 1 µM, stronger effect = higher value
# [17] = biological target: Mitogen-activated protein kinase 7 (Homo sapiens) (UniProt Q13164); assay: Gal4-ERK5 driven luciferase induction – cell-based, HTS, primary screen (AID 1508626;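 active = luciferase signal above three times the same-plate solvent-only control wells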;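 also: luciferase driven by Gal4-ERK5 fusion binding five Gal4 sites before minimal TATA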); conditions: HeLa Gal4-ERK5 transactivation, 18 h, at 5 µM, stronger effect = higher value
# [18] = galactose survival enhancers in mitochondrial complex I cybrids – cell-based, galactose medium, ATP luminescence, primary screen (AID 1645843;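 active = z-score of at least 1.8 in each of two replicates, scored against plate mean and spread of sample wells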;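 also: positive z means more ATP and so rescue of galactose-driven cybrid death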); conditions: complex I mutant cybrid cells, 72 h, stronger effect = higher value
# [19] = P. berghei load reduction in hepatocytes – cell-based, HepG2, luciferase luminescence, HepG2 viability, primary screen (AID 624349; in the data active = parasite load remaining mostly below about 12%, no sharp cut-off; inactive = mostly above about 10%;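 also: 100% = mean of DMSO negative control wells on the same plate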); conditions: P. berghei liver stage in HepG2, luciferase luminescence, concentration not given here; parasite load remaining: stronger effect = lower value; viability: measured here: HepG2 viability without parasites
# [20] = viability loss with induced miR-34 in A549 – imaging, A549 dox-inducible miR-34, nuclei and caspase counts, primary screen (AID 1347080); conditions: A549 miR-34 inducible, Hoechst nuclei count, 48 h
# [21] = measured here: epithelial PC-3E GFP cell survival
# [22] = measured here: mesenchymal TEM4-18 mCherry cell survival
# [23] = MELAS cybrid survival, CellTiter-Glo 48 h, stronger effect = higher value
# [24] = Rieske KO mouse fibroblast survival, CellTiter-Glo 72 h
# [25] = measured here: relative caspase fold change +Dox/-Dox
# [26] = measured here: total cells with miR-34 induction, stronger effect = lower value
# [27] = measured here: total cells without miR-34 induction
# Chain of 6-phosphogluconate dehydrogenase, decarboxylating (Homo sapiens) (P52209 whole entry, looked up): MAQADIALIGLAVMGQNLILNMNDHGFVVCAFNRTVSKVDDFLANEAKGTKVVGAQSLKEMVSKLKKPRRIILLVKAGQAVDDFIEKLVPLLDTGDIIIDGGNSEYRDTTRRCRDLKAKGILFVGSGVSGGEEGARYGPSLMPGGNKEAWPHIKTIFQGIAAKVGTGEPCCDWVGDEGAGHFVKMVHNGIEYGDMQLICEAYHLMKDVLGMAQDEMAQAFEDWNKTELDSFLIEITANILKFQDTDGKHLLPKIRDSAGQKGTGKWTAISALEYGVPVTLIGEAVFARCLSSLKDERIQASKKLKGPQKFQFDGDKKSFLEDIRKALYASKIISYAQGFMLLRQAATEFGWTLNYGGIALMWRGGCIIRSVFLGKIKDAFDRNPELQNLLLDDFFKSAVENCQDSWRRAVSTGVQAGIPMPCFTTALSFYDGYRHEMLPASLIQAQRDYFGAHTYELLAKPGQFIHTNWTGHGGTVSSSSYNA
# Chain of Mitogen-activated protein kinase 7 (Homo sapiens) (Q13164 whole entry, looked up, the tested form may be a part): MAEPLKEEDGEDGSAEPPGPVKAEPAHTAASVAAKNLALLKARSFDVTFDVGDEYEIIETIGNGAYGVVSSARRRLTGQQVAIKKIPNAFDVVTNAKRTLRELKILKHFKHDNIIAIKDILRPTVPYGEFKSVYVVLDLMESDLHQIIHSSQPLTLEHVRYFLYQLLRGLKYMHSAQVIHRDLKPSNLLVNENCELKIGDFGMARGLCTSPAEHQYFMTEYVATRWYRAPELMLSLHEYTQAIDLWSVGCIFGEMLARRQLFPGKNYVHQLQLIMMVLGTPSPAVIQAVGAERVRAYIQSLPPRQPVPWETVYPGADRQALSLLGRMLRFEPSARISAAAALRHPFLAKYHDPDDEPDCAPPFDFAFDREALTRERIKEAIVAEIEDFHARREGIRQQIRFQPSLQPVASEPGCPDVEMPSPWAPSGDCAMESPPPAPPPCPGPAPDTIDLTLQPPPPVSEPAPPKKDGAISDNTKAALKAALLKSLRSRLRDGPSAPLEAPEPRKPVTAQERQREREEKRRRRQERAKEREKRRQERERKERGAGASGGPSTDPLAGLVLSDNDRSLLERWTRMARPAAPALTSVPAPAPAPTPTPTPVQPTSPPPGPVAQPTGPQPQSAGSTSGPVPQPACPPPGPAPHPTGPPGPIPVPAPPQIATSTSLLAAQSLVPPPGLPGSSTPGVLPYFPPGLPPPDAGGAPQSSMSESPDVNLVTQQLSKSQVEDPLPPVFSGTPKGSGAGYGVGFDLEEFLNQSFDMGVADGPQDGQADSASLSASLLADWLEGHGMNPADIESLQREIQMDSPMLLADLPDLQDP
# Chain of NAD(+) hydrolase SARM1 (Homo sapiens) (Q6SZW1 whole entry, looked up, the tested form may be a part): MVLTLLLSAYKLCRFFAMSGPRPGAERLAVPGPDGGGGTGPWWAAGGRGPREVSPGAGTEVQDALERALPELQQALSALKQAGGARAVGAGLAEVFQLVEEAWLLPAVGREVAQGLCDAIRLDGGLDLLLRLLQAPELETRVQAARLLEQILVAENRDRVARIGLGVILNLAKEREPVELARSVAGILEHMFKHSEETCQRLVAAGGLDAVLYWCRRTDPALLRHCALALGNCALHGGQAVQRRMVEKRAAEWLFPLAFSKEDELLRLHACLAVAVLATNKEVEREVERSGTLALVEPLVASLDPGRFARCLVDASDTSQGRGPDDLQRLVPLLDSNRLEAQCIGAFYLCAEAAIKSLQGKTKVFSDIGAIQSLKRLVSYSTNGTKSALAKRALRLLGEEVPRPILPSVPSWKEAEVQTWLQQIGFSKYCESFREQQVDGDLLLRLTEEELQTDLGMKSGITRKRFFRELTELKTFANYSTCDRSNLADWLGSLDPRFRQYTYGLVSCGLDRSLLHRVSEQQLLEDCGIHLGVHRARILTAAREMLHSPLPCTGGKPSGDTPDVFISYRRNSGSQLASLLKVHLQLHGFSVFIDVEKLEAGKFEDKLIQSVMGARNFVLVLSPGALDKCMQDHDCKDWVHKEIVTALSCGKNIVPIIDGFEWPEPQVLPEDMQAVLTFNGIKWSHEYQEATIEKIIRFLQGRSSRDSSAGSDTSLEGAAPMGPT
structure (smiles),measurement,setting,value
NC(=O)CN1CCCC1=O,score,[1],1.12
same,cytochrome c release ratio,[2],0.79
same,inhibition of aggregation,[3],1.59%
same,nuclear beta-catenin stimulation,[4]; at 10 µM,-0.1% (inactive)
same,nuclear beta-catenin stimulation,"[4]; stimulation, at 2 µM",1.2%
same,insulin secretion stimulation,[5],0.2% (inactive)
same,viability decrease,[6],-6.65% (inactive)
same,tube area decrease,[7],-16.1% (inactive)
same,GLP1 secretion stimulation,[8],1.9% (inactive)
same,inhibition of viability,[9],-10.5% (inactive)
same,viability decrease (inhibition),[10],10% (inactive)
same,viability decrease (inhibition),[11],0.05% (inactive)
same,inhibition,[12],-18.4% (inactive)
same,red/green cell ratio (normalised),[13],1.04 (inactive)
same,normalised cell number,[13]; [21],0.91
same,normalised cell number,[13]; [22],0.95
same,activity remaining,[14],112% (inactive)
same,z-score,[15]; [23],0.856 (inactive) and 0.336 (inactive)
same,z-score,[15]; [24],-2.44 and 0.0138
same,remaining NAD,[16],10 nM (inactive)
same,luciferase signal,[17],44 AU (inactive)
same,z-score,[18],0.785 (inactive)
C[C@@H]1CC[C@H]2[C@@H](C)C(=O)O[C@@H]3O[C@@]4(C)CC[C@@H]1[C@]32OO4,parasite load remaining,[19],25.6% (inactive) and 10.2% (inactive)
same,viability,[19],117% and 66.5%
same,nuclear beta-catenin stimulation,[4]; at 10 µM,4.6% (inactive)
same,nuclear beta-catenin stimulation,"[4]; stimulation, at 2 µM",12.4%
same,insulin secretion stimulation,[5],1.2% (inactive)
same,viability decrease,[6],-77.7% (inactive)
same,tube area decrease,[7],2.4% (inactive)
same,GLP1 secretion stimulation,[8],2.4% (inactive)
same,inhibition of viability,[9],-20.1% (inactive)
same,viability decrease (inhibition),[10],9.1% (inactive)
same,viability decrease (inhibition),[11],1.3% (inactive)
same,inhibition,[12],13.7% (inactive)
same,fold change,[20]; stronger effect = lower value,0.79 (inactive) and 0.823 (inactive) and 0.882 (inactive)
same,fold change,[20]; [25],1.42 and 2.37 and 1.1
same,cell count,[20]; [26],7550 and 7220 and 8310
same,cell count,[20]; [27],9550 and 8770 and 9420
same,z-score,[15]; [23],-0.639 (inactive) and -0.018 (inactive)
same,z-score,[15]; [24],-1.11 and 0.162
same,remaining NAD,[16],10 nM (inactive)
same,luciferase signal,[17],84 AU (inactive)
same,z-score,[18],-0.515 (inactive) and -1.27 (inactive)
NCC(CC(=O)O)c1ccc(Cl)cc1 (centres undefined),score,[1],1.02
same,cytochrome c release ratio,[2],0.97
same,inhibition of aggregation,[3],63.5%
same,nuclear beta-catenin stimulation,[4]; at 10 µM,-0.5% (inactive)
same,nuclear beta-catenin stimulation,"[4]; stimulation, at 2 µM",0.7%
same,insulin secretion stimulation,[5],2.7% (inactive)
same,viability decrease,[6],-7.8% (inactive)
same,tube area decrease,[7],-22.1% (inactive)
same,GLP1 secretion stimulation,[8],-2.6% (inactive)
same,inhibition of viability,[9],-14.8% (inactive)
same,viability decrease (inhibition),[10],-1.8% (inactive)
same,viability decrease (inhibition),[11],7.35% (inactive)
same,inhibition,[12],5.14% (inactive)
same,red/green cell ratio (normalised),[13],0.69 (inactive)
same,normalised cell number,[13]; [21],1.3
same,normalised cell number,[13]; [22],0.89
same,activity remaining,[14],103% (inactive)
same,fold change,[20]; stronger effect = lower value,1.01 (inactive) and 0.984 (inactive) and 0.815 (inactive)
same,fold change,[20]; [25],1.78 and 1.11 and 0.933
same,cell count,[20]; [26],7900 and 7930 and 10200
same,cell count,[20]; [27],7820 and 8060 and 12600
same,z-score,[15]; [23],-0.717 (inactive)
same,z-score,[15]; [24],-0.464
same,remaining NAD,[16],10 nM (inactive)
same,luciferase signal,[17],56 AU (inactive)
same,z-score,[18],0.635 (inactive)
Clc1ccc(CSC(Cn2ccnc2)c2ccc(Cl)cc2Cl)cc1 (centres undefined),score,[1],0.02
same,cytochrome c release ratio,[2],1.53
same,inhibition of aggregation,[3],26.4%
same,parasite load remaining,[19],45.1% (inactive) and 43.8% (inactive) and 9.3% (inactive)
same,viability,[19],77.3% and 59.6% and 86.4%
same,nuclear beta-catenin stimulation,[4]; at 10 µM,4.8% (inactive)
same,nuclear beta-catenin stimulation,"[4]; stimulation, at 2 µM",1.5%
same,insulin secretion stimulation,[5],2.6% (inactive)
same,viability decrease,[6],101% (active)
same,tube area decrease,[7],110% (active)
same,GLP1 secretion stimulation,[8],45.8% (active)
same,inhibition of viability,[9],102% (active)
same,viability decrease (inhibition),[10],141% (active)
same,viability decrease (inhibition),[11],104% (active)
same,inhibition,[12],1.36% (inactive)
same,red/green cell ratio (normalised),[13],0.91 (inactive)
same,normalised cell number,[13]; [21],1.1
same,normalised cell number,[13]; [22],1
same,activity remaining,[14],106% (inactive)
same,fold change,[20]; stronger effect = lower value,0.925 (inactive) and 0.946 (inactive) and 1.1 (inactive)
same,fold change,[20]; [25],1.29 and 0.637 and 1.2
same,cell count,[20]; [26],6020 and 7170 and 8360
same,cell count,[20]; [27],6500 and 7580 and 7600
same,z-score,[15]; [23],-0.246 (inactive) and 0.0301 (inactive)
same,z-score,[15]; [24],-0.177 and -0.00115
same,remaining NAD,[16],10 nM (inactive)
same,luciferase signal,[17],44 AU (inactive)
CC(C)[N+](C)(CCC(C(N)=O)(c1ccccc1)c1ccccc1)C(C)C,score,[1],1.43
same,cytochrome c release ratio,[2],1.07
same,inhibition of aggregation,[3],35.2%
same,parasite load remaining,[19],94.4% (inactive) and 83.4% (inactive) and 60% (inactive)
same,viability,[19],100% and 76.1% and 93.6%
same,nuclear beta-catenin stimulation,[4]; at 10 µM,0.4% (inactive)
same,nuclear beta-catenin stimulation,"[4]; stimulation, at 2 µM",-0.3%
same,insulin secretion stimulation,[5],-0.4% (inactive)
same,viability decrease,[6],-32.8% (inactive)
same,tube area decrease,[7],-3.8% (inactive)
same,GLP1 secretion stimulation,[8],-1.4% (inactive)
same,inhibition of viability,[9],-3.83% (inactive)
same,viability decrease (inhibition),[10],22% (inactive)
same,viability decrease (inhibition),[11],-1.8% (inactive)
same,inhibition,[12],-13.2% (inactive)
same,red/green cell ratio (normalised),[13],0.98 (inactive)
same,normalised cell number,[13]; [21],1.19
same,normalised cell number,[13]; [22],1.17
same,activity remaining,[14],119% (inactive)
same,fold change,[20]; stronger effect = lower value,0.953 (inactive) and 0.875 (inactive)
same,fold change,[20]; [25],1.13 and 0.654
same,cell count,[20]; [26],8490 and 10700
same,cell count,[20]; [27],8910 and 12200
same,z-score,[15]; [23],-0.488 (inactive)
same,z-score,[15]; [24],-0.766
same,remaining NAD,[16],10 nM (inactive)
same,luciferase signal,[17],76 AU (inactive)
N[C@@H]1C[C@H]1c1ccccc1,parasite load remaining,[19],105% (inactive)
same,viability,[19],90.9%
same,nuclear beta-catenin stimulation,[4]; at 10 µM,1.6% (inactive)
same,nuclear beta-catenin stimulation,"[4]; stimulation, at 2 µM",2.1%
same,insulin secretion stimulation,[5],0.5% (active)
same,viability decrease,[6],-2.2% (inactive)
same,tube area decrease,[7],-22.1% (inactive)
same,GLP1 secretion stimulation,[8],3.6% (inactive)
same,inhibition of viability,[9],19.4% (inactive)
same,viability decrease (inhibition),[10],10% (inactive)
same,viability decrease (inhibition),[11],-5.6% (inactive)
same,inhibition,[12],-7.3% (inactive) and 0.348% (inactive)
same,fold change,"[20]; stronger effect = lower value, cell number ratio, induced over uninduced",0.966 (inactive)
same,fold change,[20]; [25],1.35
same,cell count,[20]; [26],9350
same,cell count,[20]; [27],9680
same,luciferase signal,[17],36 AU (inactive)
same,z-score,[18],0.32 (inactive)
CC(=O)NC1CCSC1=O (centres undefined),parasite load remaining,[19],132% (inactive)
same,viability,[19],109%
same,nuclear beta-catenin stimulation,[4]; at 10 µM,2.9% (inactive)
same,nuclear beta-catenin stimulation,"[4]; stimulation, at 2 µM",3%
same,insulin secretion stimulation,[5],0.7% (inactive)
same,viability decrease,[6],-1% (inactive)
same,tube area decrease,[7],8% (inactive)
same,GLP1 secretion stimulation,[8],-0.5% (inactive)
same,inhibition of viability,[9],-4.73% (inactive)
same,viability decrease (inhibition),[10],12.1% (inactive)
same,viability decrease (inhibition),[11],-3.7% (inactive)
same,inhibition,[12],18.8% (inactive)
same,red/green cell ratio (normalised),[13],0.96 (inactive)
same,normalised cell number,[13]; [21],1.05
same,normalised cell number,[13]; [22],1.02
same,fold change,[20]; stronger effect = lower value,0.927 (inactive)
same,fold change,[20]; [25],0.928
same,cell count,[20]; [26],7880
same,cell count,[20]; [27],8510
same,z-score,[15]; [23],-0.207 (inactive)
same,z-score,[15]; [24],-0.982
same,remaining NAD,[16],10 nM (inactive)
same,luciferase signal,[17],52 AU (inactive)
